Results from PubChem BioAssay AID1159580 (chemical genetic matrix, 2015).
“And” between values parts separate entries of the source, which are not always exact repeats. Equal entries are not always repeated. Screen size: about 5,500 compounds; about 2,000 (36%) were called active. Another 18% or so got no clear call; they are omitted. Rule as the data show it: active = normalized growth mostly below about 0.91 (no sharp cut-off); inconclusive = no clear call, values can overlap the other calls; inactive = mostly above about 0.92. The list shows a part of the results.

Experiment: chemical genetic growth profiling, strain panel (AID 1159580);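 also: tested at 20 µM; growth read once vehicle control cultures reached saturation at 30 °C; 1 = growth at the plate median or of vehicle wells; lower values mean less growth of the strain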
Conditions: S. cerevisiae deletion strains, growth OD

Measured: normalized growth

CC(=O)N[C@@H](Cc1c[nH]c2ccccc12)C(N)=O
inactive: locus YAL013W, strain DEP1, active compounds read low 1.09 | locus YAL021C, strain ccr4, active compounds read low 1 | locus YAL026C, strain drs2, active compounds read low 1 | locus YAL030W, strain snc1, active compounds read low 1.02 | locus YBL061C, strain skt5, active compounds read low 1.02 | locus YBR009C, strain hhf1, active compounds read low 1.01 | locus YBR021W, strain FUR4, active compounds read low 1.02 | locus YBR023C, strain chs3, active compounds read low 1.02 | locus YBR171W, strain sec66, active compounds read low 1.01 | locus YBR229C, strain ROT2, active compounds read low 0.965 | locus YBR231C, strain swc5, active compounds read low 1.02 | locus YBR279W, strain paf1, active compounds read low 1.01 | locus YCL011C, strain gbp2, active compounds read low 1.02 | locus YCL016C, strain dcc1, active compounds read low 1.01 | locus YCL029C, strain bik1, active compounds read low 0.999 | locus YCL061C, strain MRC1, active compounds read low 1.02 | locus YCL069W, strain vba3, active compounds read low 1.02 | locus YCR088W, strain abp1, active compounds read low 1.03 | locus YDL005C, strain med2, active compounds read low 1.04 | locus YDL035C, strain GPR1, active compounds read low 0.985 | locus YDL040C, strain nat1, active compounds read low 1.02 | locus YDL074C, strain BRE1, active compounds read low 0.948 | locus YDL101C, strain DUN1, active compounds read low 0.977 | locus YDL134C, strain PPH21, active compounds read low 0.985 | locus YDL185W, strain tfp1, active compounds read low 0.972 | locus YDL192W, strain arf1, active compounds read low 0.99 | locus YDR001C, strain nth1, active compounds read low 1.01 | locus YDR069C, strain doa4, active compounds read low 1.03 | locus YDR101C, strain arx1, active compounds read low 0.997 | locus YDR137W, strain rgp1, active compounds read low 1.01 | locus YDR150W, strain NUM1, active compounds read low 0.972 | locus YDR159W, strain sac3, active compounds read low 1.03 | locus YDR162C, strain NBP2, active compounds read low 0.945 | locus YDR195W, strain ref2 1.05 | locus YDR297W, strain sur2, active compounds read low 1.03 | locus YDR318W, strain mcm21, active compounds read low 1 | locus YDR334W, strain swr1, active compounds read low 1.01 | locus YDR335W, strain msn5, active compounds read low 1 | locus YDR388W, active compounds read low 1 | locus YDR392W, strain spt3, active compounds read low 0.953 | locus YDR502C, strain sam2, active compounds read low 0.996 | locus YEL003W, strain gim4, active compounds read low 1.01 | locus YEL037C, strain rad23, active compounds read low 1.02 | locus YEL061C, strain CIN8 (second series), active compounds read low 1.02 | locus YEL061C, strain CIN8, active compounds read low 0.99 | locus YER015W, strain faa2, active compounds read low 1.02 | locus YER016W, strain bim1, active compounds read low 1.01 | locus YER110C, active compounds read low 1 | locus YER111C, strain swi4, active compounds read low 1.01 | locus YER155C, strain BEM2 (second series), active compounds read low 1.06 | locus YER155C, strain BEM2, active compounds read low 1.01 | locus YER167W, strain BCK2, active compounds read low 1.01 | locus YFR010W, strain ubp6, active compounds read low 1.02 | locus YGL078C, strain dbp3, active compounds read low 0.994 | locus YGL086W, strain mad1, active compounds read low 1 | locus YGL167C, strain pmr1, active compounds read low 1.01 | locus YGL173C, strain kem1, active compounds read low 1.02 | locus YGL227W, strain vid30, active compounds read low 1.03 | locus YGL240W, strain doc1, active compounds read low 1.05 | locus YGL248W, strain PDE1, active compounds read low 0.986 | locus YGL253W, strain hxk2, active compounds read low 1.01 | locus YGR078C, strain PAC10, active compounds read low 0.97 | locus YGR135W, strain pre9, active compounds read low 0.983 | locus YGR229C, strain SMI1, active compounds read low 0.973 | locus YGR252W, strain gcn5, active compounds read low 1.02 | locus YHR013C, strain ard1, active compounds read low 1.03 | locus YHR027C, strain rpn1, active compounds read low 1.01 | locus YHR030C, strain SLT2, active compounds read low 1 | locus YHR079C, strain IRE1 (second series), active compounds read low 1.01 | locus YHR079C, strain IRE1, active compounds read low 0.99 | locus YHR094C, strain hxt1, active compounds read low 0.995 | locus YHR129C, strain ARP1, active compounds read low 0.994 | locus YHR142W, strain chs7, active compounds read low 1 | locus YHR200W, strain rpn10, active compounds read low 1.01 | locus YIL066C, strain RNR3, active compounds read low 0.973 | locus YIL073C, strain SPO22, active compounds read low 1.06 | locus YIL125W, strain kgd1, active compounds read low 0.989 | locus YIR030C, strain dcg1, active compounds read low 1 | locus YJL092W, strain hpr5, active compounds read low 1.02 | locus YJL095W, strain BCK1 (second series), active compounds read low 1.02 | locus YJL095W, strain BCK1, active compounds read low 0.994 and 1.02 | locus YJL115W, strain asf1, active compounds read low 1.04 | locus YJL129C, strain trk1, active compounds read low 1.08 | locus YJL134W, strain LCB3, active compounds read low 0.997 | locus YJL154C, strain vps35, active compounds read low 1.02 | locus YJL164C, strain tpk1, active compounds read low 1.02 | locus YJL166W, strain qcr8, active compounds read low 1.04 | locus YJL168C, strain set2, active compounds read low 0.994 | locus YJL187C, strain SWE1 (second series), active compounds read low 0.972 | locus YJR043C, strain POL32, active compounds read low 1.05 | locus YJR066W, strain TOR1, active compounds read low 0.923
